# In the library only some 4.8% were active in any assay of this set; here they are far more common.
# DAX1 inh-1 – DAX1 (NR0B1) inhibition, primary screen; actives 1.1% (n = 370,000); inhibition, % at 6.8 µM; HEK293T StAR-luciferase reporter, SF-1/DAX-1 repression relief;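 active = inhibition above the mean over all tested compounds plus 3 SD, cut at about 3.6% in these data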;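 also: 0% = DAX-1 cells with DMSO and 100% = cells lacking DAX-1 with DMSO; higher inhibition means more luminescence from relief of DAX-1 repression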
# SMARCA2 act – activators of SMARCA2 function | MG213 cells, MMTV-luciferase reporter, dexamethasone, overnight | activation, % at 9.1 µM | actives 1% (n = 370,000); in the data active = activation above about 7.8%;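 also: 0% = vehicle wells and 100% = reference activator wells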
# DAX1 inh-2 – inhibitors of human orphan nuclear receptor DAX1 (NR0B1) | HEK293 Gal4-DAX1 luciferase reporter, luminescence | inhibition, % at 6.75 µM | AID 504766 | P51843 | actives 0.99% (n = 340,000);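 active = inhibition above the mean over all tested compounds plus 3 SD, cut at about 4.2% in these data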;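 also: 0% = DAX1-transfected cells with DMSO and 100% = empty-vector control cells with DMSO; inhibition shows as a rise in luminescence from relieved DAX1 repression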
# Target sequence (P51843 207-470 limits assumed): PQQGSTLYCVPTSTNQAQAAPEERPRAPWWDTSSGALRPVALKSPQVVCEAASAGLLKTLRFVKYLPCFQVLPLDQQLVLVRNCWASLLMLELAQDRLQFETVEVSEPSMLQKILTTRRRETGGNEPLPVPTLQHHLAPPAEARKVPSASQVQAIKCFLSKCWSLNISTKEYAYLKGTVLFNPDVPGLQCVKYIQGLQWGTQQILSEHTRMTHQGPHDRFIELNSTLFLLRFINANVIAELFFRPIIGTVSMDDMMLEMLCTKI
# hcDAF-12 act – activators of H. contortus DAF-12 nuclear receptor; HEK293 hcDAF-12 lit1-tk-luc reporter, luminescence; 0% DMSO, 100% Δ7-dafachronic acid; activation, % at 6.8 µM; actives 1.4% (n = 370,000);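 active = activation above the mean of all tested compounds plus 3 SD, cut at about 5.5% in these data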;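 also: 100% = response to 3 µM Δ7-dafachronic acid high control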
# ssDAF-12 act – activators of S. stercoralis DAF-12 nuclear receptor. AID 652126. HEK293 ssDAF-12/GRIP1 lit1-tk-luc reporter, luminescence; % of 3 µM dafachronic acid response. activation, % at 6.8 µM. actives 1% (n = 370,000);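 active = activation above the mean over all tested compounds plus 3 SD, cut at about 0.9% in these data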;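 also: 0% = DMSO-only wells and 100% = 3 µM delta7-dafachronic acid wells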
# hgDAF12 agonist – activates the H. glycines DAF-12 receptor ligand-binding domain; HEK293 GAL4-hgDAF12 UAS-luciferase reporter, agonist luminescence; normalized to butyrate control; activation, % at 6.8 µM; actives 1.8% (n = 370,000); AID 687014;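 active = activation above a cutoff set at the mean of all screened compounds plus 3 SD, cut at about 10% in these data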;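 also: 0% = DMSO wells and 100% = sodium butyrate wells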
# * = called active by the depositor; · = no result given.
SMILES,DAX1 inh-1,SMARCA2 act,DAX1 inh-2,hcDAF-12 act,ssDAF-12 act,hgDAF12 agonist
O=C1NC(=Nc2ccccc2)c2c1cccc2[N+](=O)[O-],-0.4,-3.4,-1.8,-0.2,1.3*,1.6
O=C1C=CC2=C3c4cc(O)c(O)cc4CC3(O)COC2=C1O (stereo not given),0.7,-0.1,5.2*,-0.2,-0.9,-1.6
CC(C)(C)NC(=O)c1ccccc1-c1nc2ccccc2s1,-0.8,1.1,-0.2,1.3,1.6*,-0.2
COc1cccc2cc(C(=O)C3=C(O)C(=O)N(CCN4CCOCC4)C3c3cccc(Cl)c3)oc12 (stereo not given),-1.2,-2.3,-0.6,-1.9,-1.0,-1.2
Cc1ccccc1C(=O)Nc1ccc2c(c1)OCCO2,3.2,4.1,-3.2,5.4,1.8*,11.0*
O=C(O)C(Cc1ccccc1)N1C(=O)C2CCCCC2C1=O (stereo not given),-0.2,-2.0,-0.7,-0.5,-0.6,6.8
O=C(CSc1nc2ccccc2c(=O)[nH]1)c1ccc(O)c(O)c1,0.9,-1.9,0.1,0.5,-1.2,1.2
O=C(Nc1ccc(Nc2ccccc2)cc1)c1ccc(Cl)cc1Cl,-0.5,1.9,·,-0.8,-1.1,1.8
COc1ccc(CN2C(=O)c3cccnc3C2=O)cc1S(=O)(=O)NC(C)C,0.3,-2.3,5.8*,1.1,-0.2,3.4
COc1ccccc1/C=C/C=N/n1c(-c2ccccn2)n[nH]c1=S,0.9,6.7,1.2,5.6*,-0.9,5.4
O=c1c2ccccc2oc2ccccc12,0.6,6.3,·,-1.2,-1.1,2.0
O=C(CCc1ccccc1)NC(=S)Nc1ccccc1Br,0.2,1.5,8.4*,-1.8,-0.9,-0.3
Cc1cc(C)cc(OCC(=O)N2N=C(C(F)(F)F)CC2(O)C(C)(C)C)c1 (stereo not given),-0.9,0.2,-0.3,-1.4,-1.5,-1.1
O=c1[nH]c(-c2ccco2)nc2sc3c(c12)CCCC3,3.1,1.7,2.5,2.3,0.8,12.6*
Cc1nc(-c2noc(-c3ccccc3Cl)n2)c(C(F)(F)F)o1,0.1,0.9,2.5,1.2,-0.3,6.8
Cc1ccc2c(Cl)c(C(=O)Nc3cc(C)on3)sc2c1,1.1,2.9,5.2*,1.1,-0.3,5.3
CCCCCCCCN1C(=O)[C@H](CC(=O)NCc2cccc(C(F)(F)F)c2)C[C@@]2(C(=O)OC)CCCCC=C12,-0.9,-4.7,·,-3.7,-0.9,0.2
Nc1cc(=O)[nH]c(=O)n1Cc1ccccc1,0.4,1.8,1.8,-1.5,-0.9,-0.1
Cc1onc(-c2ccccc2)c1C(=O)Nc1ccncc1,-0.9,-3.6,1.4,-1.3,-0.8,-0.7
CCOC(=O)Cn1nc(-c2ccccc2)c2cnc3ccc(C)cc3c21,0.2,-1.8,1.0,6.3*,0.6,1.3
CCOc1cc(NC(=S)NC)c(OCC)cc1NC(=O)c1cccs1,0.8,-1.6,5.0*,1.5,-1.4,-3.3
CSc1ccc(CN2C(=O)NC3(CCCCC3)C2=O)cc1,-0.3,-6.4,6.8*,-1.9,-1.1,-2.3
COCCNC(=O)/C(C#N)=C/c1ccc(C(=O)O)cc1,-0.5,0.2,5.0*,-1.2,-1.1,-0.8
O=C(CCc1ccccc1)NC(=S)Nc1cccc(Br)c1,-0.1,1.1,0.9,-1.3,-1.4,6.2
NC(=O)c1sc2nc(-c3cccnc3)ccc2c1N,0.2,7.4,·,0.0,-0.9,3.2
SMILES,DAX1 inh-1,SMARCA2 act,DAX1 inh-2,hcDAF-12 act,ssDAF-12 act,hgDAF12 agonist
Cc1ccc(C)n1-c1ccc(-c2ccn[nH]2)cc1,0.7,-2.0,0.2,0.5,-1.1,4.0
O=C(NCc1cccnc1)c1nn2cccnc2c1Cl,0.9,-1.2,5.0*,1.1,-1.4,1.1
COc1cccc(C2Oc3ccccc3C3CC(c4cccs4)=NN32)c1 (stereo not given),0.8,4.0,·,5.8*,-0.6,6.6
C/C(=N\NC(=O)COc1ccc(C)cc1C(C)C)c1ccc(-n2ccnc2)cc1,0.5,-0.9,-0.2,-3.0,-1.6,11.1*
CCOC(=O)CSc1nc2ccc(Nc3nc(N4CCOCC4)nc(N4CCOCC4)n3)cc2s1,-0.4,-1.2,1.3,-1.3,-1.8,0.1
CCCn1c(-c2ccc(OC)cc2)nc2nc3ccccc3nc21,0.3,-1.5,1.0,0.1,-1.3,0.8
O=C(O)c1cccc2c1C(=O)N(Cc1ccccc1)C2,0.6,-1.5,0.2,-1.4,1.2*,0.8
Cc1ccc(C(=O)/C=C/Nc2cccc(O)c2)cc1,1.1,2.0,-1.0,1.4,-0.6,3.9
O=C(c1cc(-c2cccc(O)c2)on1)N1CCCC1,1.7,4.0,2.9,5.5,-0.2,13.1*
COc1cc(C(C)=O)ccc1OCc1cc(C(=O)N(C)CCC2CCCCO2)no1 (stereo not given),0.8,6.6,2.2,3.8,1.1*,10.0
O=C(Nc1cccc(NC(=O)c2ccc(Br)o2)n1)c1ccc(Br)o1,0.7,-0.7,-0.5,0.5,-0.9,0.0
O=C(NCCNC(=O)c1ccc(Cl)cc1Cl)c1ccc(Cl)cc1Cl,0.3,-4.8,·,-1.1,-0.8,3.1
COCCOC(=O)C1=C(N)OC2=C(C(=O)CC(C)(C)C2)C1c1ccncc1 (stereo not given),0.0,-2.3,5.3*,-1.2,-1.6,-1.2
Cc1onc(-c2ccccc2)c1C(=O)Nc1cccc(C#N)c1,-1.5,-0.1,1.6,2.0,-1.5,10.7*
Nc1nc2nccc(-c3ccccn3)n2n1,0.0,-5.1,-0.4,-1.6,-1.0,0.5
COc1ccccc1NS(=O)(=O)c1cccc(C(=O)NCC2(N3CCCCC3)CCCCC2)c1,4.0*,-2.7,1.3,-0.2,-0.6,0.2
Cc1ccc(-c2nc(-c3ccncc3)no2)cc1Cl,0.9,5.7,1.2,1.0,-0.1,6.0
CC(=O)Nc1ccc(NCc2cccs2)cc1,0.3,-3.2,4.3*,-2.5,-0.8,-2.9
Cc1ccc(-n2nc3c(n2)/C(=N/O)CC/C3=N\O)cc1,4.4*,3.1,-1.1,5.0,0.9,12.2*
C=CCn1c(=O)c2ccccc2n2c(SCC(=O)O)nnc12,0.5,-0.7,0.4,2.5,-1.1,0.7
COc1ccc(NC(=O)c2oc3ccccc3c2C)c(OC)c1,-0.1,1.5,0.2,2.3,-0.2,2.5
Cc1cc(C)nc(SCC(=O)NN)n1,0.8,-2.0,-0.3,0.1,-0.9,-1.5
O=C(CCc1ccccc1)NC(=S)Nc1cccc(C(=O)O)c1,4.0*,5.7,0.4,2.1,0.0,8.7

# Source: PubChem (The Scripps Research Institute Molecular Screening Center)
